Results on 39 compounds are retold here after PubChem BioAssay (Tox21).

Several values for one entry are separate records, joined by “and”; a condition that tells them apart may be missing. Equal entries are not always repeated. Inconclusive results are not listed. More than one record can exist for a structure, and the calls need not agree. Activity calls are given as the source filed them. Calls come from the whole dose curve; as a rule, active = well fitted inhibition curve with a large enough effect in the repeat runs; inconclusive = weak or mixed curves; inactive = no such curve, though single readings can be large or run the other way.
% is set by controls: 0 for no effect and ±100 for the full control effect; potency is the fitted concentration of half-maximal effect.

Sequence of Cytochrome P450 2C19 (Homo sapiens) (P33261 whole entry, looked up): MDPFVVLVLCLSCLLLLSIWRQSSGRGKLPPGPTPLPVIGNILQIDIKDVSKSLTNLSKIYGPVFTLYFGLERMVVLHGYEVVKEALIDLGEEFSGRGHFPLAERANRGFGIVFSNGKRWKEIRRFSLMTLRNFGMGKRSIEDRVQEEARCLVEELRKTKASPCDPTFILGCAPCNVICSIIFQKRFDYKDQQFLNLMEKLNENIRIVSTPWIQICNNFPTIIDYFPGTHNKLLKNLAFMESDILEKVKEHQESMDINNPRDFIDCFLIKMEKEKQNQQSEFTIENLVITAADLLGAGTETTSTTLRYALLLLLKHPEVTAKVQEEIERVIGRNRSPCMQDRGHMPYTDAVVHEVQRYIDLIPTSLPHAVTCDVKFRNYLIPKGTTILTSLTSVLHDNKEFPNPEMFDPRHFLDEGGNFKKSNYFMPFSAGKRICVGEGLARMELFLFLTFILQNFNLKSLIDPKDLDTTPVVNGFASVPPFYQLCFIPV

The target of this assay is Cytochrome P450 2C19 (Homo sapiens) (UniProt P33261). Put plainly: Cytochrome P450 Family 2 Subfamily C Member 19 (CYP2C19) small molecule antagonists: luciferase reporter qHTS assay (AID 1671197). Note: nearly all actives have a fitted effect of over 65% in size. Conditions: P450-Glo CYP2C19 enzyme, luciferin luminescence, 1 h; series mostly up to 115 µM; activity change, negative = inhibition: at the top concentration. An excerpt:
National Center for Advancing Translational Sciences [NCATS]
U.S. Environmental Protection Agency [EPA]
National Institutes of Environmental Health Sciences [NIEHS]
National Toxicology Program [NTP]
U.S. Food and Drug Administration [FDA]
Cytochrome P450 (CYP) enzymes are membrane-bound hemeproteins that play a key role in metabolism of drugs and xenobiotics. Evaluation of the effect of chemicals on CYP isozymes is useful to minimize the adverse drug reactions and toxicities in drug development process. Tox21 chemicals were tested for their effect on CYP enzyme activities by using P450-Glo (TM) screening systems (Promega Corporation, Madison, WI). These systems provide a luminescent method containing proluciferin substrates and are converted to luciferin products by CYP isozymes. The luciferin products formed are detected with a luciferin detection reagent, and the amount of light produced is proportional to CYP activity. P450-Glo (TM) CYP2C19 screening system (Catalog. No. V9880) was used to detect the compounds that interfere in CYP2C19 activity. The positive control compound used for CYP2C19 assay is ketoconazole (Sigma-Aldrich, St. Louis, MO).
Tox21 Assay Protocol Summary:
Two ul of enzyme-substrate mix was dispensed into medium binding white/solid 1536-well plates (Greiner Bio-One North America Inc., Monroe, NC) using a BioRaptr Flying Reagent Dispenser (FRD, Beckman Coulter, Brea, CA). Compounds dissolved in DMSO and positive control (ketoconazole) were transferred to the assay plates at 23 nl using a Pintool station (Wako, San Diego, CA). The assay plates were incubated at room temperature for 10 min. Then 2 ul of NADPH regeneration solution was added to each well of the assay plates using an FRD and incubated at 37C for 1 h. The reaction was stopped by adding 4 ul of detection reagent using an FRD and after 20 min incubation at room temperature the luminescence signal was measured using a ViewLux plate reader (Perkin Elmer, Shelton, CT). Data were expressed as relative luminescence units.
A general note: Reporter assays use an easily measured gene product as a stand-in for the process of interest.
`CC(COCC(C)OC(=O)c1ccccc1)OC(=O)c1ccccc1` (stereo not given): the Potency was 19.9 µM (active) and 11.2 µM (active). The same measure, in the same setting: as for `Cc1cc(C)cc(O)c1`, the figure is 40 µM (active) and 73.1 µM (active). For `COc1ccc2cc3[n+](cc2c1OC)CCc1cc2c(cc1-3)OCO2`, the Potency was 20.2 µM (active) and inactive. Regarding `Nc1cccc(C(F)(F)F)c1`, the Potency entry was “inactive”. Same read-out and setting: as for `CCCCCCCCC(=O)O`, the figure is 30.7 µM (active); as for `CC(CN1c2ccccc2Sc2ccccc21)N(C)C` (stereo not given), 8.05 µM (active) and 10 µM (active) and 7.76 µM (active).

As to `O=[N+]([O-])c1cc(C(F)(F)F)ccc1Cl`, the “activity change, negative = inhibition” value is 20.1% (inactive). As for `COc1ccc([C@@H]2CC(=O)c3c(O)cc(O[C@@H]4O[C@H](CO[C@@H]5O[C@@H](C)[C@H](O)[C@@H](O)[C@H]5O)[C@@H](O)[C@H](O)[C@H]4O)cc3O2)cc1OC`, the Potency result was “inactive”. For `CCc1cccc(CC)c1N`, the Potency entry is “inactive and 79.6 µM (active)”. With `CS(=O)(=O)c1ccc(Cl)cc1`, the “activity change, negative = inhibition” value was -14.7% (inactive). In the case of `CC(=O)OC(C)(C)C1CC=C(C)CC1` (stereo not given), the Potency is 35.6 µM (active). Same read-out and setting: under `C[Si](C)(C)N[Si](C)(C)C` stands “inactive”. Turning to `CC(C)c1ccc(C(C)C)cc1`, the “activity change, negative = inhibition” value was -8.58% (inactive).

With `CCCCCC(C)=O`, the Potency was 81.3 µM (active) and inactive. On the same count and under the same terms, under `C[n+]1ccn(CCO)c1` stands “inactive”. `COc1c(Cl)ccc(Cl)c1C(=O)O`: the “activity change, negative = inhibition” value was -1.61% (inactive). With `O=Cc1ccc(CO)o1`, the Potency result was “inactive”.

Consider `O=C(Cl)c1ccc(C(=O)Cl)cc1`, for which the Potency entry was “inactive”.

In the case of `CN1Cc2c(N)cccc2C(c2ccccc2)C1` (stereo not given), the Potency entry was “inactive”. As to `CCn1cc(C(=O)O)c(=O)c2cc3c(cc21)OCO3`, the activity change, negative = inhibition is -7.51% [at 23.6 µM] (inactive) and the Potency is 51 µM (active). Regarding `Cc1ccccc1Cl`, the “activity change, negative = inhibition” value is -3.86% (inactive). For the compound `CC1(C)C(=O)N(Cl)C(=O)N1Cl`, the Potency is 71.1 µM (active).

With `CCCCCCC(=O)O`, the Potency result was “inactive”. With `CC(=O)c1nccs1`, the Potency was 26.1 µM (active) and inactive.

As for `CCc1cccc(O)c1`, the Potency is 40.8 µM (active). Same read-out and setting: under `OCC(CO)(CO)CO` stands “inactive”; under `CC(C)(C)NC[C@H](O)COc1nsnc1N1CCOCC1`, “inactive”.

`CCCOCC(C)O` (stereo not given): the Potency entry was “inactive”. Same read-out and setting: as for `CC/C(C)=N/O`, the entry is “inactive”. Take `Cc1ccc(Cl)cc1`: the “activity change, negative = inhibition” value was -28.4% (inactive).

Turning to `CC(=O)C(C)C`, the Potency result was “inactive”. Turning to `COC(=O)CCCCC(=O)OC`, the Potency entry is “inactive”. Same read-out and setting: as for `CC1=CC(=O)CC(C)(C)C1`, the figure is 18.4 µM (active) and inactive. As for `CC(C)(CO)CO`, the “activity change, negative = inhibition” value was 6.04% (inactive). Regarding `Cc1cccc(C)c1[N+](=O)[O-]`, the Potency entry was “inactive”. As to `CC1(C)[C@@H](O[C@H]2O[C@H](C(=O)O)[C@@H](O)[C@H](O)[C@H]2O[C@@H]2O[C@H](C(=O)O)[C@@H](O)[C@H](O)[C@H]2O)CC[C@]2(C)[C@H]3C(=O)C=C4[C@@H]5C[C@@](C)(C(=O)O)CC[C@]5(C)CC[C@@]4(C)[C@]3(C)CC[C@@H]12`, the Potency result was “inactive”.

In the case of `CC(O)CNCC(C)O` (stereo not given), the Potency was 20.1 µM (active) and 71 µM (active). Same read-out and setting: as for `CO[Si](CCCNCCN)(OC)OC`, the entry is “inactive”. On the same count and under the same terms, as for `Oc1ccc(Cc2ccccc2O)cc1`, the figure is 36 µM (active) and 39.9 µM (active).
